The source of these data is PubChem BioAssay (EPA / NIEHS).

Each structure is given as a SMILES string. Activity calls are given as the source filed them. How the source made its calls: active means hit-call score of the fitted dose curve at least 0.9, where 1 is the maximum; inactive means score below 0.9.

The term AC50 denotes the concentration at which the activity in the assay is half-maximal.

Read-out in experiment [1]: Vascular cell adhesion molecule 1 (VCAM1), VCAM1 (gene 7412)
Put plainly: BSK_4H_VCAM1: BioMAP Diversity Plus: 4H Assay for Vascular cell adhesion molecule 1 (VCAM1) Biomarker Activity (AID 2283033).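 Further: cell-surface VCAM-1 protein measured by ELISA.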 The following applies: primary human endothelial cells (HUVEC); actives raise or lower the signal. An outline of the steps:
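In this human endothelial (HUVEC) system, biomarker ELISA was run 24 h after compound addition, and total protein in parallel wells was assessed by SRB at 560 nm; DMSO served as negative control.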

Read-out in experiment [2]: Interferon-gamma inducible Protein 10 (IP10), CXCL10 (gene 3627)
Put plainly: BSK_BE3C_IP10: BioMAP Diversity Plus: BE3C Assay for Interferon-gamma inducible Protein 10 (IP10) Biomarker Activity (AID 2283034). The following applies: primary human bronchial epithelial cells; actives raise or lower the signal. Summed up:
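BE3C cells (human bronchial epithelial, primary); 24 h exposure; ELISA for IP-10; DMSO-referenced bidirectional fit.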

Read-out in experiment [3]: Monokine induced gamma interferon (MIG), CXCL9 (gene 4283)
Briefly: BSK_BE3C_MIG: BioMAP Diversity Plus: BE3C Assay for Monokine induced gamma interferon (MIG) Biomarker Activity (AID 2283035).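 On outcome: MIG protein measured by ELISA in BE3C cultures after 24 h of dosing.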 The following applies: primary human bronchial epithelial cells; actives raise or lower the signal. An outline of the steps: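 hu bronchial epithelial 1° cells, 24 h cpd; MIG by ELISA; bidirectional fit, DMSO = baseline.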

Read-out in experiment [4]: Transforming growth factor beta 1 (TGFb1), TGFB1 (gene 7040)
Put plainly: BSK_BE3C_TGFb1: BioMAP Diversity Plus: BE3C Assay for Transforming growth factor beta 1 (TGFb1) Biomarker Activity (AID 2283036;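 on outcome: TGF-b1 protein level measured by ELISA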). The following applies: primary human bronchial epithelial cells; actives raise or lower the signal. Summed up:
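TGF-b1 measured via ELISA, 24 h after chemical dosing of human bronchial epithelial cells (BE3C). Overt cytotoxicity assessed in parallel by SRB (0.1%, TCA-fixed, 560 nm); analysis bidirectional relative to DMSO.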

Read-out in experiment [5]: Plasminogen activator inhibitor-1 (PAI1), SERPINE1 (gene 5054)
Briefly: BSK_BE3C_PAI1: BioMAP Diversity Plus: BE3C Assay for Plasminogen activator inhibitor-1 (PAI1) Biomarker Activity (AID 2283037). Conditions: primary human bronchial epithelial cells; actives raise or lower the signal. An outline of the steps:
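In this multiplexed primary-cell system, bronchial epithelial cells receive test chemical and are sampled at 24 h. PAI-1 is read by ELISA, with DMSO serving as negative control for bidirectional fitting.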

Read-out in experiment [6]: urokinase plasminogen activator (uPA), PLAU (gene 5328)
Put plainly: BSK_BE3C_uPA: BioMAP Diversity Plus: BE3C Assay for urokinase plasminogen activator (uPA) Biomarker Activity (AID 2283038).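 On outcome: uPA protein level quantified by ELISA in cell cultures; uPA read one day after compound addition.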 Conditions: primary human bronchial epithelial cells; actives raise or lower the signal. An outline of the steps:
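Primary human bronchial epithelial cells, uPA measured by ELISA 24 h after dosing. Bidirectional change relative to DMSO; cytotoxicity checked in parallel cultures by sulforhodamine B total-protein staining.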

Read-out in experiment [7]: Urokinase-type plasminogen activator receptor (uPAR), PLAUR (gene 5329)
Briefly: BSK_BE3C_uPAR: BioMAP Diversity Plus: BE3C Assay for Urokinase-type plasminogen activator receptor (uPAR) Biomarker Activity (AID 2283039).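 On outcome: uPAR protein level measured by ELISA on the cells; cells exposed to compound for one day before measurement.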 The following applies: primary human bronchial epithelial cells; actives raise or lower the signal. Summed up: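 Chemically treated human bronchial epithelial cells (lung primary) are assayed for uPAR by ELISA after 24 h, with data fitted in both directions using DMSO as negative control.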

Read-out in experiment [8]: Interleukin-6 (IL6), IL6 (gene 3569)
Put plainly: BSK_CASM3C_IL6: BioMAP Diversity Plus: CASM3C Assay for Interleukin-6 (IL6) Biomarker Activity for (AID 2283040). Conditions: primary human coronary artery smooth muscle cells; actives raise or lower the signal.

Read-out in experiment [9]: Tissue plasminogen activator (tPA), PLAT (gene 5327)
Briefly: BSK_BE3C_tPA: BioMAP Diversity Plus: BE3C Assay for Tissue plasminogen activator (tPA) Biomarker Activity (AID 2283041).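 On outcome: tPA level quantified by ELISA one day after compound addition.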 The following applies: primary human bronchial epithelial cells; actives raise or lower the signal. Summed up: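 Using human lung primary bronchial epithelial cells, tPA was measured by ELISA 24 h after dosing; data fitted relative to DMSO.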

Read-out in experiment [10]: Interleukin-8 (IL8), CXCL8 (gene 3576)
Briefly: BSK_CASM3C_IL8: BioMAP Diversity Plus: CASM3C Assay for Interleukin-8 (IL8) Biomarker Activity (AID 2283042).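 Further: IL-8 protein level quantified by ELISA.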 Conditions: primary human coronary artery smooth muscle cells; actives raise or lower the signal.

For the compound `CC(C=O)Cc1ccc2c(c1)OCO2` (stereo not drawn), the result in [1], in experiment [2], in [3], in [4], in experiment [5] and in experiment [6] was inactive. For the same compound, the result in [7], in experiment [8], in [9] and in experiment [10] was inactive.
Regarding `C#CCOC(=O)/C=C(C)/C=C/CC(C)CCCC(C)C` (stereo not drawn), the AC50 in [2] is 1.32 µM (active). Moreover, the outcome in experiment [3], in experiment [4], in [5], in experiment [6], in [7] and in [8] was inactive. In addition, the outcome in [9] and in experiment [10] was inactive.
On to `Nc1ccc(N)cc1`, for which the result in experiment [2], in [3], in experiment [4], in [5], in experiment [6] and in experiment [7] was inactive. For the same compound, the result in [8], in experiment [9] and in experiment [10] was inactive.
As for `C[C@]12CC[C@@H](O)C[C@@H]1CC[C@@H]1[C@@H]2CC[C@]2(C)C(=O)CC[C@@H]12`, the outcome in experiment [2], in experiment [3], in [4], in experiment [5], in experiment [6] and in experiment [7] was inactive. In addition, the result in experiment [8], in experiment [9] and in experiment [10] was inactive.
Consider `CCOC(=O)CC(=O)CCl`, for which the AC50 is 20 µM (active) in experiment [2]; 5.96 µM (active) in experiment [4]; 4.09 µM (active) in experiment [6]; 28.8 µM (active) in experiment [8]; 3.97 µM (active) in experiment [9]. Moreover, the outcome in experiment [3], in [5], in experiment [7] and in [10] was inactive.
`CCN(CC)C(=O)C(Cl)=C(C)OP(=O)(OC)OC`: the result in [2], in experiment [3], in experiment [4], in [5], in [6] and in [7] was inactive. Besides, the outcome in experiment [8], in experiment [9] and in experiment [10] was inactive.
Turning to `Cc1ccc(OP(=O)(Oc2ccc(C)cc2C)Oc2ccc(C)cc2C)c(C)c1`, the result in [2], in [3], in experiment [4], in [6], in experiment [7] and in experiment [8] was inactive. For the same compound, the result in experiment [10] was inactive. Further, the AC50 in experiment [5] was 6.01 µM (active); in [9] it was 3.86 µM (active).
Take `O=c1oc2ccccc2c(O)c1C(CC(O)c1ccc(-c2ccc(Br)cc2)cc1)c1ccccc1` (stereo not drawn): the AC50 in [2] is 5.4 µM (active); in experiment [3], 10.5 µM (active); in [4], 0.144 µM (active); in experiment [5] it was 0.915 µM (active); in experiment [6] it was 5.29 µM (active); in experiment [7], 5.34 µM (active). For the same compound, the values for the AC50 in experiment [8], in experiment [9] and in experiment [10] were 25 µM (active), 0.837 µM (active) and 0.0413 µM (active), respectively.
Turning to `O=[N+]([O-])c1cccc2ccccc12`, the outcome in [2], in experiment [3], in experiment [4], in [5], in [6] and in [7] was inactive. Further, the outcome in [8], in experiment [9] and in experiment [10] was inactive.
For the compound `COCC(=O)N(c1c(C)cccc1C)[C@H](C)C(=O)OC`, the outcome in experiment [2], in experiment [3], in experiment [4], in [5], in [6] and in [7] was inactive. The outcome in experiment [8], in experiment [9] and in [10] was inactive.
In the case of `OCCCCO`, the result in experiment [2], in [3], in [5], in [6], in experiment [7] and in experiment [8] was inactive. Further, the result in experiment [9] and in [10] was inactive.
On to `CC(C)(C)c1cc([N+](=O)[O-])cc(C(C)(C)C)c1O`, for which the outcome in experiment [2], in experiment [3], in experiment [4], in experiment [5], in [6] and in experiment [7] was inactive. Besides, the result in [8], in [9] and in experiment [10] was inactive.
Regarding `Oc1c(Br)cc(Br)cc1Br`, the AC50 in experiment [2] and in experiment [7] was 20 µM (active) in each case. The result in experiment [3], in [4], in [5], in [6], in experiment [8] and in [9] was inactive. In [10], the outcome was inactive.
On to `N#CCCC(Br)(C#N)CBr` (stereo not drawn), for which the AC50 in [2] was 28.1 µM (active); in experiment [3], 36.8 µM (active); in experiment [4] it was 20 µM (active); in experiment [5] it was 20 µM (active); in experiment [6] it was 20 µM (active); in experiment [7] it was 20 µM (active). Also, the concentration at half-maximal activity (AC50) in experiment [8] is 20 µM (active); in experiment [9], 9.86 µM (active); in experiment [10] it was 20 µM (active).
For the compound `O=[N+]([O-])c1ccc(Nc2ccccc2)cc1`, the outcome in experiment [2], in experiment [3], in [4], in experiment [5], in experiment [6] and in experiment [7] was inactive. Besides, the result in [8], in [9] and in [10] was inactive.
In the case of `CC(C)=CC1C(C(=O)OCc2cccc(Oc3ccccc3)c2)C1(C)C` (stereo not drawn), the outcome in [2], in [3], in [4], in experiment [5], in experiment [6] and in experiment [7] was inactive. For the same compound, the outcome in experiment [8] and in experiment [10] was inactive. Moreover, the AC50 in [9] was 9.82 µM (active).
Consider `Cc1ccccc1OP(=O)(Oc1ccccc1C)Oc1ccccc1C`, for which the AC50 is 13.3 µM (active) in [2]; 11.4 µM (active) in experiment [4]; 11 µM (active) in [5]; 8.58 µM (active) in experiment [8]; 7.43 µM (active) in experiment [9]. The outcome in experiment [3], in experiment [6], in experiment [7] and in experiment [10] was inactive.
